This note sets out measurements from PubChem BioAssay (NCATS).

Assay [1] has as its target Glucocorticoid receptor (Homo sapiens) (UniProt P04150). Briefly: qHTS assay for small molecule antagonists of glucocorticoid receptor signaling (AID 588533; active = well fitted inhibition curve with a large enough effect in the signal ratio, with a control signal flat, not every such curve was filed as active; the % refers to the signal ratio; also: potency is read from the fitted curve at half-maximal effect). A digest of the protocol: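 Antagonist-mode qHTS: compound titrations added to GRE-bla HeLa cells, then dexamethasone 2 nM final; 18 h, 37 C. CCF4 FRET fluorescence normalized to dexamethasone and DMSO; IC50 from Hill fit.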

In assay [2] the target is Peroxisome proliferator-activated receptor gamma (Homo sapiens) (UniProt P37231). Briefly: qHTS assay for small molecule agonists of peroxisome proliferator-activated receptor gamma signaling (AID 588536; active = well fitted curve in the direction sought with a large enough effect in the signal ratio, with a control signal flat, not every such curve was filed as active; the % refers to the signal ratio;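 also: 0% = DMSO basal wells and 100% = rosiglitazone at 2 µM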). A digest of the protocol:
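Ratiometric blue/green fluorescence (405 nm excitation; 460 and 530 nm emission) from CCF4-loaded HEK293 reporter cells serves as signal. Exposure to test compounds lasts 16 h at 37 C in medium containing 1% charcoal/dextran-treated serum.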
(Quantitative high-throughput screening tests each substance at several concentrations.)

Assay [3] shares this target. Briefly: qHTS assay for small molecule antagonists of peroxisome proliferator-activated receptor gamma signaling (AID 588537; active = well fitted inhibition curve with a large enough effect in the signal ratio, with a control signal flat, not every such curve was filed as active; the % refers to the signal ratio;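 also: reporter cells co-stimulated with 50 nM rosiglitazone agonist during compound treatment; % of control where 0% means no effect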). A digest of the protocol:
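PPARγ-UAS-bla HEK293 cells (3000/well) in 1% charcoal/dextran-stripped FBS are treated with compound, then stimulated with 50 nM rosiglitazone for 16 h at 37 °C. Read-out is CCF4 β-lactamase fluorescence after 2 h at RT. IC50 comes from Hill fits normalised to rosiglitazone and DMSO.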

Assay [4] concerns the target Vitamin D3 receptor (Homo sapiens) (UniProt P11473). The assay can be described thus: qHTS assay for small molecule antagonists of vitamin D receptor signaling (AID 588541).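 Also: receptor activated by calcitriol during compound treatment; series mostly up to about 77 µM; % is scaled to controls: 0 for no effect and ±100 for the full control effect.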 Put shortly:
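VDR-UAS-bla HEK293T cells in 2% charcoal-stripped FBS were stimulated with 1-alpha,25-dihydroxyvitamin D3 (3 nM final) plus compound for 16 h at 37 C. The beta-lactamase CCF4 readout was normalized to 50 nM agonist and DMSO, and Hill fits gave IC50.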

For assay [5] the target is unchanged. The assay can be described thus: qHTS assay for small molecule agonists of vitamin D receptor signaling (AID 588543).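 Also: 0% = DMSO basal and 100% = reference agonist control.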 A digest of the protocol: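 Reporter cells (HEK293T, VDR-UAS-bla) were seeded in medium with 2% charcoal-stripped serum and incubated 5 h, then compounds in concentration series were added for 16 h at 37 °C. Stimulation was scaled between DMSO basal and 50 nM 1α,25-dihydroxyvitamin D3.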

A short description of assay [6]: qHTS assay for small molecule agonists of retinoid X receptor alpha signaling (AID 588544). The following applies: HEK293T RXRa-UAS-bla, beta-lactamase reporter, 18 h; 530 nm emission.
Assay [7] has as its target Retinoic acid receptor RXR-alpha (Homo sapiens) (UniProt P19793). The assay is described as above.
In assay [8] the target is Thyroid hormone receptor beta (Homo sapiens) (UniProt P10828). The assay can be described thus: qHTS assay for small molecule agonists of thyroid hormone receptor beta signaling (AID 588545).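 Also: 0% = DMSO only and 100% = 10 nM T3.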 Put shortly: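 Efficacy and EC50 values derive from Hill fits of qHTS titration data, normalized to 10 nM T3 and DMSO-only wells. HEK 293 reporter cells were stimulated for 18 hrs at 37 C, with beta-lactamase activity measured by CCF4 fluorescence.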
Chain of Thyroid hormone receptor beta (Homo sapiens) (P10828 whole entry, looked up): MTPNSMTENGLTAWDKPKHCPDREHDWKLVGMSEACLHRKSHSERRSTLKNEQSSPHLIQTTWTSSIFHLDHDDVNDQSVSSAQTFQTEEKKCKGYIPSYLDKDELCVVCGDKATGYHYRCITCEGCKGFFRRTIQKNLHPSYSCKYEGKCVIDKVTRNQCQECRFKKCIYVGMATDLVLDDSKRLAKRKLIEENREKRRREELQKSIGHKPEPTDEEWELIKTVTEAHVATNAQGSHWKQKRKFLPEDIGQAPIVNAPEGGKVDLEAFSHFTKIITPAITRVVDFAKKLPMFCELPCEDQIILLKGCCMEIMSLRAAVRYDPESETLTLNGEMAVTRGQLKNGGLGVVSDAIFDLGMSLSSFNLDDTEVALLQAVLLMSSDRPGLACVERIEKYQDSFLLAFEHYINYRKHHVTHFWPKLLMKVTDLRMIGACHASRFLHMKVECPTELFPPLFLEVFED

Assay [9] in a line: qHTS assay for small molecule antagonists of retinoid X receptor alpha signaling (AID 588546; active = well fitted inhibition curve with a large enough effect in the signal ratio, with a control signal flat, not every such curve was filed as active; the % refers to the signal ratio;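 also: cells stimulated with 9-cis-retinoic acid as agonist; % is scaled to controls: 0 for no effect and ±100 for the full control effect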). The conditions noted are these: HEK293T RXRa-UAS-bla, beta-lactamase ratio, antagonist mode; measured here: W530 green channel, cytotoxicity proxy. Put shortly: (§1)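 Beta-lactamase reporter inhibition, read as CCF4 fluorescence ratio (ex 405, em 460/530 nm) after 2 h at RT. HEK293T UAS-bla cells, 2500/well, were stimulated with 9-cis-RA at 500 or 100 nM final alongside test compound for 18 h at 37 C.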

In assay [10] the target is Retinoic acid receptor RXR-alpha (Homo sapiens) (UniProt P19793). The assay is described as above. The following applies: HEK293T RXRa-UAS-bla, beta-lactamase ratio, antagonist mode. A digest of the protocol: as §1
Chain of Retinoic acid receptor RXR-alpha (Homo sapiens) (P19793 whole entry, looked up): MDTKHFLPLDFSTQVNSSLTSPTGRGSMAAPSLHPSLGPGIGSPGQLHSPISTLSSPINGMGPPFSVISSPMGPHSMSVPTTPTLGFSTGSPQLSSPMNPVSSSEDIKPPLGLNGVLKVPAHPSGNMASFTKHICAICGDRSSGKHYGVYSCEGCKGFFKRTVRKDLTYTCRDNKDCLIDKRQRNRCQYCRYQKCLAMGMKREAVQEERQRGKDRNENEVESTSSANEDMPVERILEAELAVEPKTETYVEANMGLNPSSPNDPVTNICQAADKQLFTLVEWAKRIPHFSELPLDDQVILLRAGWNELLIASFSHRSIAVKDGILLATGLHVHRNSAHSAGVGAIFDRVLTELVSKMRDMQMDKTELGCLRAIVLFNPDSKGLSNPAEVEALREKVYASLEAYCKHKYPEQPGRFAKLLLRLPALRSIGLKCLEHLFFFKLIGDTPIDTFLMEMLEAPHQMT
The target in assay [11] is Thyroid hormone receptor beta (Homo sapiens) (UniProt P10828). Briefly: qHTS assay for small molecule antagonists of thyroid hormone receptor beta signaling (AID 588547; active = well fitted inhibition curve with a large enough effect in the signal ratio, with a control signal flat, not every such curve was filed as active; the % refers to the signal ratio;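 also: cells stimulated with 0.4 nM T3 agonist during compound exposure; series mostly up to about 77 µM; % is scaled to controls: 0 for no effect and ±100 for the full control effect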). The conditions noted are these: TR-UAS-bla HEK293, beta-lactamase ratio, antagonist mode, 18 h. A digest of the protocol: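 TR-UAS-bla GripTite HEK293 cells in 2% charcoal/dextran FBS medium; compounds 0.59 nM to 92 uM with T3 at 0.4nM final, 18 h at 37 C. Beta-lactamase read by CCF4 fluorescence (460/530 nm); Hill fits gave IC50 and efficacy.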

Assay [12] addresses Voltage-gated inwardly rectifying potassium channel KCNH2 (Homo sapiens) (UniProt Q12809). The assay can be described thus: qHTS Assay for Small Molecule Inhibitors of the Human hERG Channel Activity (AID 588834; active = well fitted curve in the direction sought with a large enough effect; an effect the other way counts as inactive or inconclusive;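 also: top concentration of the series differs between compounds; % is scaled to controls: 0 for no effect and ±100 for the full control effect; lower thallium flux fluorescence means stronger hERG block; nearly all actives have a fitted effect of over 50% in size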). A digest of the protocol:
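hERG-BacMam U2OS, 2000 cells/well; 0.7X FluxOR loading 1 hr RT dark; cpd ~10 min 37 °C; stim buffer; FDSS fluorescence 2 min @ 1 s; AC50 Hill fit.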

Assay [13] concerns the target Luciferin 4-monooxygenase (Photinus pyralis) (UniProt P08659). Briefly: Biochemical firefly luciferase enzyme assay for NPC (AID 624030; active = well fitted curve in the direction sought with a large enough effect; an effect the other way counts as inactive or inconclusive;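 also: purified P. pyralis luciferase at 10 nM with luciferin and ATP substrate; series mostly up to about 59 µM; 0% = DMSO and -100% = full luciferase inhibition by PTC124 control; nearly all actives have a fitted effect of over 70% in size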). A digest of the protocol:
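Purified P. pyralis luciferase at 10 nM in 50 mM Tris Acetate (final), luminescence read within 5 minutes of enzyme addition to compounds. Activity normalised to PTC124 versus DMSO; concentration-response curves classed by r2, magnitude and activity.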

Assay [14] can be described thus: S16 Schwann cell viability assay (CellTiter-Glo assay) (AID 624031; active = well fitted curve in the direction sought with a large enough effect; an effect the other way counts as inactive or inconclusive;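 also: native untransfected S16 rat Schwann cells; series mostly up to about 58 µM; plate controls were DMSO-treated cells for no effect and cell-free wells for full effect; nearly all actives have a fitted effect of over 70% in size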). A digest of the protocol:
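Counter-screen for cytotoxicity: parental S16 rat Schwann cells lacking the PMP22 reporters, treated 24 h with compound, viability from cellular ATP by CellTiter-Glo luminescence, normalized to DMSO (0%) and no-cell wells.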
Background: In ATP-based viability assays light output follows the ATP content of the culture.

Assay [15] can be described thus: S16 Schwann cell PMP22 intronic element firefly luciferase assay (AID 624032; active = well fitted curve in the direction sought with a large enough effect; an effect the other way counts as inactive or inconclusive;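 also: series mostly up to about 58 µM; plate controls were DMSO for no effect and PTC124 positive control mean for full effect; nearly all actives have a fitted effect of over 30% in size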). A digest of the protocol: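 Rat S16 Schwann cells stably carrying firefly luciferase driven by a PMP22 intronic element, in 10% FBS, treated 24 h at 37 C. ONE-Glo luminescence normalized to PTC124 control and DMSO (0%); curves classed by r2, magnitude and activity.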
The target of assay [16] is Peroxisome proliferator-activated receptor delta (Homo sapiens) (UniProt Q03181). Briefly: qHTS assay for small molecule agonists of peroxisome proliferator-activated receptor delta signaling (AID 588534).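 Also: 0% = DMSO basal wells and 100% = positive control agonist at 10 µM.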 A digest of the protocol:
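Cells carrying a PPAR-delta beta-lactamase reporter were treated with compounds for 18 h at 37 °C in agonist mode. CCF4 fluorescence was read after 2 h; EC50 and efficacy from Hill fits.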

The nature of assay [17]: qHTS assay for small molecule antagonists of peroxisome proliferator-activated receptor delta signaling (AID 588535; active = well fitted inhibition curve with a large enough effect in the signal ratio, with a control signal flat, not every such curve was filed as active; the % refers to the signal ratio;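 as to max response: cells co-treated with a PPAR-delta agonist as stimulator during compound exposure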). The following applies: HEK293T PPARd-UAS-bla, beta-lactamase FRET ratio, 18 h; 460 nm channel. A digest of the protocol:
(§2)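 Antagonist-mode beta-lactamase reporter (GeneBLAzer PPAR-delta-UAS-bla) in HEK293T cells, 2% charcoal/dextran FBS, 4000 cells/well. Compound titrations, 18 h at 37 C; CCF4 ratio read, IC50 and efficacy from Hill fits.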

The target of assay [18] is Peroxisome proliferator-activated receptor delta (Homo sapiens) (UniProt Q03181). The description is as above. A digest of the protocol: as §2
Chain of Peroxisome proliferator-activated receptor delta (Homo sapiens) (Q03181 whole entry, looked up): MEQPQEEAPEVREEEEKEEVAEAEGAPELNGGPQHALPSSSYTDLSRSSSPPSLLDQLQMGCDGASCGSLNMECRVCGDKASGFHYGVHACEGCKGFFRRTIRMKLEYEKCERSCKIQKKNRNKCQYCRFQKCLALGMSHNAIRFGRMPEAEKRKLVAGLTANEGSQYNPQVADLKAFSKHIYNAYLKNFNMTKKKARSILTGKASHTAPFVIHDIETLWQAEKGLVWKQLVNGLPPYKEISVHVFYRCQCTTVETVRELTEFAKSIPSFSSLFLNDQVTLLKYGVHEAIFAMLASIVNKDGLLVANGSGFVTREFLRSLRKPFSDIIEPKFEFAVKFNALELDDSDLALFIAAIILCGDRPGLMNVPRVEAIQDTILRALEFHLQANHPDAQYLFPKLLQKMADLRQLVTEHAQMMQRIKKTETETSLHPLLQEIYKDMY
A short description of assay [19]: S16 Schwann cell PMP22 intronic element beta-lactamase assay (AID 624044).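 Also: 0% = DMSO and -100% = potassium clavulanate positive control; nearly all actives have a fitted effect of over 15% in size.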 A digest of the protocol:
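Rat S16 Schwann cells with beta-Lac driven by a PMP22 intronic element, compound-treated 24 h at 37 °C. LiveBLAzer FRET B/G read: 460 nm normalized to potassium clavulanate vs DMSO; 535 nm FRET as viability; concentration-effect curves classified.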

The target in assay [20] is Glutaminase kidney isoform, mitochondrial (Homo sapiens) (UniProt O94925). Briefly: qHTS for Inhibitors of Glutaminase (GLS): LOPAC Validation (AID 624146; active = well fitted curve in the direction sought with a large enough effect; an effect the other way counts as inactive or inconclusive;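 also: glutamate product detected by oxidase and peroxidase coupled Amplex red fluorescence gain; series mostly up to about 46 µM; % is scaled to controls: 0 for no effect and ±100 for the full control effect; nearly all actives have a fitted effect of over 60% in size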). Put shortly:
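Enzyme dispensed in phosphate buffer (45 mM, pH 8.2, 0.02% Tween-20), compounds pinned in, then 1 mM L-glutamine solution and the glutamate oxidase–HRP–Amplex Red mix added; fluorescence read immediately and again after 30 min at room temperature.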

“And” between values parts separate entries of the source, which are not always exact repeats. Equal values may be shown once. Results filed as inconclusive are left out. The source made the active and inactive calls. Unless noted, calls follow the shape of the full dose curve.

Chain of Vitamin D3 receptor (Homo sapiens) (P11473 whole entry, looked up): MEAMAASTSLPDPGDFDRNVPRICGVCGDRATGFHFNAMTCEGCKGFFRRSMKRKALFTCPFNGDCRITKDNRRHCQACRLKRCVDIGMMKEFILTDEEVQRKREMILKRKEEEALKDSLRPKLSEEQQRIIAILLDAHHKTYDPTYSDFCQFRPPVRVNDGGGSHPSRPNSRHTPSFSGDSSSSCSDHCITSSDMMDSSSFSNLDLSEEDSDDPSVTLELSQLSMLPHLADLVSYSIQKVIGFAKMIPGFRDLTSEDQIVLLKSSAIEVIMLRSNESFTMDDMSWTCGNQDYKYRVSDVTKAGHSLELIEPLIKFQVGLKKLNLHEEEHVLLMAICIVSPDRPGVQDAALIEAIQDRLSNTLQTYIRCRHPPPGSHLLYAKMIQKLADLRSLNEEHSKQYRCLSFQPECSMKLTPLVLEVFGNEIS
Chain of Peroxisome proliferator-activated receptor gamma (Homo sapiens) (P37231 whole entry, looked up): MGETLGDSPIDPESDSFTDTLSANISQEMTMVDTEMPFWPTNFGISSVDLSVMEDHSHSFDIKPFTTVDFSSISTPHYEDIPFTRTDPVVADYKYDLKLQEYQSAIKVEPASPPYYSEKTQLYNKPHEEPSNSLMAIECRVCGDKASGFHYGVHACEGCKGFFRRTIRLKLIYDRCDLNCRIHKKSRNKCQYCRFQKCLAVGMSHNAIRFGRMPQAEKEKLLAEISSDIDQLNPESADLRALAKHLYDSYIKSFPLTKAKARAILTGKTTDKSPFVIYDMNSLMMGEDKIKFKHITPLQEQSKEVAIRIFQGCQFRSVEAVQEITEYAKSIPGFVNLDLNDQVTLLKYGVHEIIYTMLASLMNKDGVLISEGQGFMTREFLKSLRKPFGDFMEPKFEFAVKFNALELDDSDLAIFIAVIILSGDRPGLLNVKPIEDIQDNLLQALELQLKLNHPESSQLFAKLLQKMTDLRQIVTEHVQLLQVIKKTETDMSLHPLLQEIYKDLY
Chain of Voltage-gated inwardly rectifying potassium channel KCNH2 (Homo sapiens) (Q12809 whole entry, looked up): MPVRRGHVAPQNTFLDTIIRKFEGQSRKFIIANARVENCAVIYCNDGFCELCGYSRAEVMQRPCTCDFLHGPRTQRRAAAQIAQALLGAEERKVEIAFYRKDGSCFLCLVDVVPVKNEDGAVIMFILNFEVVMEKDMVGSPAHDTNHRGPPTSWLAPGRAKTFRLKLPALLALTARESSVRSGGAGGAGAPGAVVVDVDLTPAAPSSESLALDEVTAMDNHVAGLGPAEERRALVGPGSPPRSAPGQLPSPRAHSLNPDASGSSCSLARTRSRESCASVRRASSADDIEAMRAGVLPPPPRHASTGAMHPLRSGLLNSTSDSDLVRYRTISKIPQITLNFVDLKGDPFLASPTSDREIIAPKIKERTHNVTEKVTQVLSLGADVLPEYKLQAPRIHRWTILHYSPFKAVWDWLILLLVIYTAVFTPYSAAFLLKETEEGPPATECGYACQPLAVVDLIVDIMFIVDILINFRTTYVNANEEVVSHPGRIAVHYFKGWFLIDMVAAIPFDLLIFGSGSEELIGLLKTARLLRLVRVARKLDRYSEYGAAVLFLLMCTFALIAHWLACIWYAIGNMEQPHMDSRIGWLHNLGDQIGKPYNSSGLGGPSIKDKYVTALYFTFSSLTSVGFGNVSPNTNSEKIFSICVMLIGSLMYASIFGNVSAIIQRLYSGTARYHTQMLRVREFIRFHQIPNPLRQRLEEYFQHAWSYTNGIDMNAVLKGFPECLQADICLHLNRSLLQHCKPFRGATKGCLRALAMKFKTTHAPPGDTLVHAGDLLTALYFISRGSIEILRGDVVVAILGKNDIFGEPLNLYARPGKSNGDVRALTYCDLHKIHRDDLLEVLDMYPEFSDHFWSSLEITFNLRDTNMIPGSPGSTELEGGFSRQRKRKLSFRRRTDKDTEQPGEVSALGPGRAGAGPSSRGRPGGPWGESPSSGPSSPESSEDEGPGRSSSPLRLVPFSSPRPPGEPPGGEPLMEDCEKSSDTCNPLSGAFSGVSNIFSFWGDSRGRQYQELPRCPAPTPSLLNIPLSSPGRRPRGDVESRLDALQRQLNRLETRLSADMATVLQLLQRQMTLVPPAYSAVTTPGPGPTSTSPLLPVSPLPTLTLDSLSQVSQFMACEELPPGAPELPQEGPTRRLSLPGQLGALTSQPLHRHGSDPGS
Chain of Glucocorticoid receptor (Homo sapiens) (P04150 whole entry, looked up): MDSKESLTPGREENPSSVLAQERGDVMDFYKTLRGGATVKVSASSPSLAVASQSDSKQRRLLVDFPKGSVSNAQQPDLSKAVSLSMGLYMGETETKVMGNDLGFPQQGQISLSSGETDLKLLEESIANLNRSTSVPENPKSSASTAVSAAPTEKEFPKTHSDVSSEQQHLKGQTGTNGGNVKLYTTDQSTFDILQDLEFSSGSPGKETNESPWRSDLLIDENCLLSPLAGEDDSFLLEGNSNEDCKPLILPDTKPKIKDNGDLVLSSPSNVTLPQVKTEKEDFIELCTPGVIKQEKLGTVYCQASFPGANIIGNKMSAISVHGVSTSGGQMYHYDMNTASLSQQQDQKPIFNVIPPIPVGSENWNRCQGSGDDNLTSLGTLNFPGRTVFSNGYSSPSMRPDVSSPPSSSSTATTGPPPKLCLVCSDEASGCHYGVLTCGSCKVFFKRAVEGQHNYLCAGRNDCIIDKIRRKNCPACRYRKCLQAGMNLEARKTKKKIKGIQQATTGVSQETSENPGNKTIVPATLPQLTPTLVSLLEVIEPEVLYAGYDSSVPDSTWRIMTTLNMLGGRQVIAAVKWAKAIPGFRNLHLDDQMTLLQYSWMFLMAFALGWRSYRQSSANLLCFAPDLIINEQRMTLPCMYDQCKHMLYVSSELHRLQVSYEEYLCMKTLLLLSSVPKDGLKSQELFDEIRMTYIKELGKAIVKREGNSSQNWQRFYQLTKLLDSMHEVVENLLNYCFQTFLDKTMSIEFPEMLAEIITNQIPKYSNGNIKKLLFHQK
Chain of Luciferin 4-monooxygenase (Photinus pyralis) (P08659 whole entry, looked up): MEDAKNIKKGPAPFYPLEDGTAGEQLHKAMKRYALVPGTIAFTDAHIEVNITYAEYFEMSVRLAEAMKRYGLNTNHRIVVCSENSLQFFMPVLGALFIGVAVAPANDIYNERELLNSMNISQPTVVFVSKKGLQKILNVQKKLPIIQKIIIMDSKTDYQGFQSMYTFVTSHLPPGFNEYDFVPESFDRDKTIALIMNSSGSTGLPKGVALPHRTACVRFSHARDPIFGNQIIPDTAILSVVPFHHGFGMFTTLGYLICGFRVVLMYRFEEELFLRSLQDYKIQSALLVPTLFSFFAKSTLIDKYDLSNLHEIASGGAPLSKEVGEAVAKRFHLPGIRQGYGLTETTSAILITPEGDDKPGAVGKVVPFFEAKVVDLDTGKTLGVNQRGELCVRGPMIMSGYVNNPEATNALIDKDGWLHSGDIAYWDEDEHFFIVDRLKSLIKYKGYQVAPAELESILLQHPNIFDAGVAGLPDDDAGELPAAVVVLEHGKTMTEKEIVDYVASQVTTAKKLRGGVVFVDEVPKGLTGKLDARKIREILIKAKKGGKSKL

In the case of `CCC(C)(C)c1ccc(O)cc1`, the Potency entry in assay [1], in assay [4], in assay [7], in [12], in assay [13] and in assay [15] was “inactive” each time. Besides, the compound was called inactive in assay [2], in assay [3], in assay [5], in assay [8] and in [14]. The max response in assay [6] was -12.7% and -6.48%; in assay [9], -6.99% and -5.65%; in [10], 7.35% (inactive) and 8.15% (inactive). Also, the activity change % (negative = inhibition) in assay [11] was 9.09% (inactive).

For `Nc1ccc(S(=O)(=O)c2ccc(N)cc2)cc1`, in assay [16], the compound was called inactive.

On to `O=C(c1ccccc1)c1ccccc1`, for which the compound was called inactive in assay [16].

On to `Cc1c(C(=O)NCCO)[n+](=O)c2ccccc2n1[O-]`, for which, in [16], the call was inactive.

Take `O=C(O)CCCCC1CCSS1` (centres undefined): the outcome in assay [16] was inactive.

`COc1cc(C=O)ccc1O`: the result in assay [16] was inactive.

On to `NNC(=O)c1ccncc1`, for which the compound was classed as inactive in [16].

Turning to `Nc1nc(N)nc(NC2CC2)n1`, the Potency result in [1], in [7], in [12], in assay [13] and in assay [15] was “inactive” throughout. For the same compound, the outcome in assay [16], in assay [18], in assay [8] and in assay [14] was inactive. Moreover, the max response in assay [17] is 47%; in [6], -19.4%; in [9], -17.8%; in assay [10], 6.27% (inactive). Besides, the activity change % (negative = inhibition) in [11] was -23% (inactive).

On to `COP(=S)(OC)Oc1cc(Cl)c(Cl)cc1Cl`, for which the Potency result in assay [1], in assay [7] and in assay [13] was “inactive” throughout. In addition, the result in [16], in assay [18], in assay [2], in assay [3] and in assay [8] was inactive. Also, the max response was 28.8% in assay [17], -2.58% in assay [6], 1.09% in assay [9] and -5.5% (inactive) in assay [10]. Moreover, in assay [11], the activity change % (negative = inhibition) is 19.2% (inactive).

Consider `NCCc1ccc(O)cc1`, for which the Potency result in assay [1], in assay [7], in assay [12], in assay [13], in assay [15] and in assay [20] was “inactive” in each case. For the same compound, the result in assay [16], in [18], in assay [2], in assay [8], in assay [14] and in [19] was inactive. Besides, the max response in assay [17] is -1.35%; in assay [6], -3.57%; in [9], -9.48%; in assay [10], -2.52% (inactive). The activity change % (negative = inhibition) in [11] is -4.83% (inactive).

With `COP(=S)(OC)SCN1C(=O)c2ccccc2C1=O`, the Potency result in [1], in [12], in [13] and in assay [15] was “inactive” each time. Also, the compound was classed as inactive in assay [16], in assay [2], in assay [8], in assay [14] and in assay [19]. Also, the activity change % (negative = inhibition) in [11] was -12.6% (inactive).

Consider `CCCCC(CC)COC(=O)c1ccccc1O` (centres undefined), for which the result in assay [16] was inactive.

For `C[C@]1(O)CC[C@H]2[C@@H]3CCC4=CC(=O)CC[C@]4(C)[C@@]3(F)[C@@H](O)C[C@@]21C`, the Potency in assay [1] was 10 µM (active). Moreover, the outcome in [16], in assay [18], in assay [2], in assay [3] and in assay [8] was inactive. Moreover, the max response in assay [17] was -0.651%; in [6] it was 3.94%; in [9] it was 17.9%; in [10], -6.75% (inactive). Moreover, the Potency entry in assay [7] and in assay [12] was “inactive” in each case. For the same compound, the activity change % (negative = inhibition) in assay [11] was 5.6% (inactive).
